High-throughput results (PubChem BioAssay)
PglD DTNB: blocks C. jejuni PglD acetyltransferase activity | inhibition, % at 12.5 µM | purified PglD enzyme, DTNB colorimetric CoA detection | 0.098% of 360,000 active; in the data active means inhibition above about 16%, passing the limit was not always enough
PDI inh: inhibitors of human protein disulfide isomerase; P07237; AID 588391; 0.052% of 350,000 active; inhibition, % at 10 µM; PDI insulin aggregation turbidity, A650, 90 min;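 active means mean inhibition across replicates of 30% or more, whatever share of single replicates reach that level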
CendR NRP1 mod: modulators of CendR peptide binding to human neuropilin-1. inhibition, % at 25 µM. FAM-RPARPAR peptide binding to NRP-1, fluorescence polarization. 0.85% of 360,000 active;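 active means inhibition or corrected inhibition above about 18%, plus a signal ratio from 0.5 to 1.5, limit read from the data, passing the limit was not always enough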
ALR inh: inhibitors of human sulfhydryl oxidase ALR. P55789. purified ALR, DTT oxidation, H2O2 HRP-luminol luminescence. inhibition, % (concentration not given with the values). 3.8% of 290,000 active. AID 485317;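 active means mean replicate inhibition above about 79%, with every replicate also reaching it, limit read from the data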
Target sequence (P55789 whole entry, looked up): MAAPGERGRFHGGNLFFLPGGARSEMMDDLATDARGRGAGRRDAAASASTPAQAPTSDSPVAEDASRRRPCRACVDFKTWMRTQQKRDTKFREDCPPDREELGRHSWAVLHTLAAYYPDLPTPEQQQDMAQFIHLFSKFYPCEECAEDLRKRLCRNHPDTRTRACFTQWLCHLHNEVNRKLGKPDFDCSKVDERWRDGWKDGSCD
ERp5 block: inhibitors of human ERp5; Q15084; ERp5 insulin aggregation, absorbance 650 nm, 90 min; inhibition, % at 9.99 µM; 0.05% of 350,000 active;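 active means mean replicate inhibition above about 25%, with every replicate also reaching it, limit read from the data, passing the limit was not always enough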
ARNT TACC3 PPI: disrupts binding between human ARNT and TACC3; Q9Y6A5; AlphaScreen His-ARNT PAS-B/GST-TACC3 binding, luminescence; TACC3 fragment carries E629A point mutation; inhibition, % at 9.99 µM; 0.66% of 390,000 active;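 active means mean inhibition of replicates at least 50% and at least half of replicates each reaching 50%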
ARNT Alpha ctr: counter-screen for ARNT/TACC3 inhibitors: AlphaScreen artifacts; shares compounds with ARNT TACC3 PPI; His-ARNT PASB-GST AlphaScreen artifact counter-screen, luminescence; AC50, µM (top dose mostly 68 µM); 50% of 1,200 active;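 active means every separate test run was called active for a drop in luminescence, with AC50 within twice the top valid dose, actives reach about 71 µM in these data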
A number is an active result; – = inactive; · = not tested or not shown; + = active, no number. The full list was thinned out, with hits kept by preference.

SMILES	PglD DTNB	PDI inh	CendR NRP1 mod	ALR inh	ERp5 block	ARNT TACC3 PPI	ARNT Alpha ctr
C[C@H]1CN([C@@H](C)CO)C(=O)Cc2cc(NC(=O)Cc3cn(C)c4ccccc34)ccc2O[C@H]1CN(C)C(=O)Nc1ccccc1	–	·	·	·	–	–	·
COc1ccc(NC(=O)Nc2ccc3c(c2)C(=O)N([C@H](C)CO)C[C@@H](C)[C@@H](CN(C)C(=O)CCC(F)(F)F)OCCCC[C@H](C)O3)cc1	–	·	·	·	–	+	–
CCCCN(CC)c1nc(N)c2c(N)nc(OCC)cc2c1C#N	·	–	–	–	·	10	–
CCc1c(C)nc(Nc2nc(C)c3ccc(OC)cc3n2)[nH]c1=O	–	–	–	–	–	51	–
CO[C@H]1CN(C)C(=O)c2cc(NC(C)=O)ccc2OC[C@@H](C)N(CC2CC2)C[C@@H]1C	–	·	·	·	–	–	·
Cc1cc(=O)n(-c2ccccc2Cl)[nH]1	·	–	–	–	–	–	·
CCOC(=O)CNc1ncnc2nc[nH]c12	·	–	–	–	–	–	·
CN(C)Cc1c(O)ccc2occ(C(=O)c3ccccc3)c12	–	–	–	–	·	–	·
COCC(=O)N1[C@@H](CO)[C@@H](c2ccc(-c3ccccc3)cc2)C12CN(C(C)=O)C2	·	·	·	·	–	·	·
OCC1CCN(Cc2ccc(O)c3ncccc23)CC1	·	·	·	·	·	·	0.41µM
COc1ccc2c3c([nH]c2c1)[C@H](CO)N(C(=O)NC(C)C)CC31CCN(C(=O)c2ccccn2)CC1	·	·	·	·	–	·	·
CC(C)OC(=O)N(C)C[C@H]1OCc2ccccc2-c2ccccc2C(=O)N([C@H](C)CO)C[C@H]1C	–	·	·	·	–	–	·
CO[C@H]1CN(C)C(=O)c2ccc(NC(=O)Cc3ccccc3)cc2OC[C@@H](C)N(C(=O)c2ccccc2F)C[C@H]1C	–	·	·	·	–	–	·
O=C(CCC(=O)c1cccs1)OCc1nnc(-c2ccccc2)o1	–	–	–	–	·	33.2	–
Oc1cc(Nc2ccncc2)cc2cccnc12	–	–	–	–	–	73.0	7.88µM
COc1cc(NC(=O)C(=O)Nc2ccc3nc4n(c(=O)c3c2)CCCCC4)cc(OC)c1OC	·	–	–	–	–	50	–
CC(C)NC(=O)Nc1ccc2c(c1)C(=O)N([C@H](C)CO)C[C@H](C)[C@@H](CN(C)C(=O)Cc1ccccc1)OCCCC[C@H](C)O2	–	·	·	·	–	97	–
CN1CCN(C2CCN(Cc3ccc(O)c4ncccc34)CC2)CC1	–	–	–	–	–	65	14µM
C=CCNc1nc(-c2ccccn2)nnc1-c1ccccc1	–	–	–	–	·	104	1.3µM
COc1ccc(N(C(C)=O)c2nc3ccccc3[nH]2)cc1	–	–	–	–	–	53	–
Oc1ccc(Cn2ccnc2)c2cccnc12	·	–	–	–	–	58	6.2µM
Cc1cccc(NC(=O)CN2CCSc3ccccc32)c1	–	–	–	·	–	–	·
CC(C)NC(=O)Nc1cccc2c1O[C@H](CN(C)C(=O)Nc1ccc(C(F)(F)F)cc1)[C@@H](C)CN([C@@H](C)CO)C2=O	–	·	·	·	–	+	–
Cc1cccc(CNc2nc(-c3ccccn3)nnc2-c2ccccc2)c1	·	·	·	·	·	·	2.1µM
CC(=O)Oc1ccc(-c2csnn2)cc1	–	–	–	–	·	–	·
SMILES	PglD DTNB	PDI inh	CendR NRP1 mod	ALR inh	ERp5 block	ARNT TACC3 PPI	ARNT Alpha ctr
CNC[C@H]1OCCCC[C@H](C)Oc2ccc(NC(=O)c3ccncc3)cc2C(=O)N([C@H](C)CO)C[C@@H]1C	–	·	·	·	–	–	·
c1ccc(-c2nnc(-c3ccccn3)nc2NCc2cccnc2)cc1	·	·	·	·	·	·	0.69µM
N#Cc1ccc(CC(=O)c2ccccc2)[nH]c1=O	–	–	–	·	–	+	–
O=C(c1cccc(F)c1)N1CC[C@@H]2[C@H](CO)Nc3ccc(-c4cccc(F)c4)cc3[C@@H]21	–	·	·	·	·	–	·
Cc1cc(=O)n(-c2ccc(O)cc2)[nH]1	–	–	–	99	·	15	–
COC(=O)CSc1nc2sc3c(c2c(=O)n1-c1ccc(OC)cc1)CCN(C)C3	–	–	–	·	–	–	·
